Inconclusive results are not listed. Active and inactive are the calls of the source. The calls were made as follows, unless noted: active = hit-call score of the fitted dose curve at least 0.9, where 1 is the maximum; inconclusive = response in the unintended direction; inactive = score below 0.9.
Columns and labels:
[1] = ATG_TCF_b_cat_CIS: Attagene CIS-FACTORIAL HepG2 Assay for human T-Cell-Factor with beta-catenin (TCF/b-cat) (AID 2282965; active = hit-call score of the fitted dose curve at least 0.9, where 1 is the maximum; inactive = score below 0.9); conditions: HepG2 TCF/beta-catenin cis-reporter transcription, actives raise or lower the signal
Outline: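 HepG2, transient MRTU transfection, cis-element-driven reporters (endogenous TFs). 24 h compound exposure. Readout: reporter mRNA by RT-PCR + 6-FAM primer extension, HpaI digest, capillary electrophoresis. Gain/loss fit vs DMSO baseline.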

[2] = ATG_TAL_CIS: Attagene CIS-FACTORIAL HepG2 Assay for human TAL Basal Promoter (AID 2282966; active = hit-call score of the fitted dose curve at least 0.9, where 1 is the maximum; inactive = score below 0.9;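 also: background control endpoint measuring basal TAL promoter reporter mRNA not a specific factor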); conditions: HepG2 Attagene cis-factorial TAL promoter reporter; actives raise or lower the signal
Outline: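 Basal-promoter background-control endpoint from a multiplexed HepG2 reporter panel. Cells were exposed 24 h, then reporter mRNA was read by RT-PCR/CE fluorescence and fitted in both directions relative to DMSO.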

[3] = ATG_TGFb_CIS: Attagene CIS-FACTORIAL HepG2 Assay for human Transforming Growth Factor (TGF) (AID 2282967; active = hit-call score of the fitted dose curve at least 0.9, where 1 is the maximum; inactive = score below 0.9); conditions: HepG2 Attagene CIS TGFb reporter, mRNA transcription; actives raise or lower the signal
Outline: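 Bidirectional fitting relative to DMSO gave the endpoint. Underlying data: reporter mRNA from HepG2 cells carrying transiently transfected cis-regulated reporter constructs, harvested 24 h after dosing and analyzed by RT-PCR and capillary electrophoresis.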

[4] = ATG_VDRE_CIS: Attagene CIS-FACTORIAL HepG2 Assay for human Vitamin D Receptor Element (VDRE) (AID 2282968; active = hit-call score of the fitted dose curve at least 0.9, where 1 is the maximum; inactive = score below 0.9); conditions: HepG2 VDRE cis-reporter transcription, actives raise or lower the signal
Outline: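 Compounds were applied for 24 h to HepG2 cells transfected with promoter-regulated reporter units. Total RNA was reverse-transcribed, and reporter amplicons were fluorescently labelled and sized by capillary electrophoresis.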

[5] = biological target: Nuclear receptor subfamily 1 group I member 3 (Homo sapiens) (UniProt Q14994); test: ATG_CAR_TRANS: Attagene TRANS-FACTORIAL HepG2 Assay for human Constitutive Androstane Receptor (CAR) (AID 2282969); conditions: HepG2 Attagene TRANS-FACTORIAL CAR reporter;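 also: activators raise reporter mRNA above DMSO so AC50 marks induction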
Outline: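 Transiently transfected HepG2, multiplex TRANS reporters (CAR-Gal4 chimera driving GAL4-UAS reporter). 24 h dosing. Readout: reporter transcript by RT-PCR + capillary electrophoresis, fluorescence intensity; positive direction vs DMSO.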

[6] = biological target: Steroid hormone receptor ERR1 (Homo sapiens) (UniProt P11474); test: ATG_ERRa_TRANS: Attagene TRANS-FACTORIAL HepG2 Assay for human Estrogen-Related Receptor alpha (ERRa) (AID 2282971); conditions: HepG2 Attagene TRANS reporter, ERRa transactivation
Outline: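 HepG2 cells transiently transfected with GAL4-UAS reporter units and chimeric NR-Gal4 constructs; after 24 hour compound incubation, reporter mRNA quantified by RT-PCR, fluorescent labelling and capillary electrophoresis, gain of signal versus DMSO.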

[7] = biological target: X-box-binding protein 1 (Homo sapiens) (UniProt P17861); test: ATG_Xbp1_CIS: Attagene CIS-FACTORIAL HepG2 Assay for human X-box Binding Protein 1 (XBP1) (AID 2282972; active = hit-call score of the fitted dose curve at least 0.9, where 1 is the maximum; inactive = score below 0.9); conditions: HepG2 XBP1 cis-element reporter, Attagene multiplex; actives raise or lower the signal
Outline: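 Human hepatoma HepG2, cis-element reporter system, 24 h treatment; mRNA quantified by RT-PCR/CE fluorescence; fit relative to DMSO.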

[8] = ATG_M_19_TRANS: Attagene TRANS-FACTORIAL HepG2 Assay for M19 Transcription Factor (Internal Marker) (AID 2282974); conditions: HepG2 Attagene TRANS-FACTORIAL M19 internal marker reporter
Outline: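 Using RT-PCR and capillary electrophoresis, reporter mRNA from transiently transfected human HepG2 cells was quantified following 24 h exposure; activity was fitted in the positive direction against DMSO.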

[9] = biological target: Glucocorticoid receptor (Homo sapiens) (UniProt P04150); test: ATG_GR_TRANS: Attagene TRANS-FACTORIAL HepG2 Assay for human Glucocorticoid Receptor (GR) (AID 2282978); conditions: HepG2 Attagene TRANS GR reporter, mRNA transcription;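 also: activators score as hits since higher reporter transcript over DMSO is fitted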
Outline: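 Exogenous NR-GAL4 fusion activity was assessed through induced GAL4-UAS reporter transcripts in transfected human HepG2 cells, quantified after 24 h by RT-PCR and fluorescent capillary electrophoresis with DMSO as baseline.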

[10] = biological target: Oxysterols receptor LXR-alpha (Homo sapiens) (UniProt Q13133); test: ATG_LXRa_TRANS: Attagene TRANS-FACTORIAL HepG2 Assay for human Liver X Receptor alpha (LXRa) (AID 2282980); conditions: HepG2 Attagene TRANS reporter, LXRa transactivation
Outline: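 HepG2 cells transiently transfected with GAL4-UAS reporter units for chimeric NR-Gal4 proteins, exposed to chemicals for 24 h. Reporter mRNA quantified by RT-PCR and capillary electrophoresis; gain of signal fitted relative to DMSO.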

[11] = biological target: Oxysterols receptor LXR-beta (Homo sapiens) (UniProt P55055); test: ATG_LXRb_TRANS: Attagene TRANS-FACTORIAL HepG2 Assay for human Liver X Receptor beta (LXRb) (AID 2282981); conditions: HepG2 Attagene TRANS GAL4-LXRb reporter, mRNA
Outline: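 Multiplexed reporter assay, HepG2, 24 h dosing. Fluorescence of labelled RT-PCR products after capillary electrophoresis gives transcript level; positive fitting direction relative to DMSO.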

[12] = biological target: Hepatocyte nuclear factor 4-alpha (Homo sapiens) (UniProt P41235); test: ATG_HNF4a_TRANS: Attagene TRANS-FACTORIAL HepG2 Assay for human Hepatocyte Nuclear Factor 4 alpha (HNF4a) (AID 2282982); conditions: HepG2 HNF4a transactivation reporter, mRNA readout
Outline: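 Endpoint reflects transcriptional activation of a GAL4-UAS reporter by an HNF4a-GAL4 chimera in transfected HepG2 cells, 24 h post-dosing. Fluorescence from RT-PCR products separated by capillary electrophoresis; DMSO baseline.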

[13] = ATG_M_32_TRANS: Attagene TRANS-FACTORIAL HepG2 Assay for M32 Transcription Factor (Internal Marker) (AID 2282984); conditions: HepG2 Attagene TRANS M32 internal marker reporter
Outline: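 Internal-marker readout from a multiplexed transcription reporter panel. HepG2 cells were transfected with GAL4-UAS reporter units, treated 24 hours, and reporter transcript levels determined by fluorescence after RT-PCR and capillary separation.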

[14] = biological target: Nuclear receptor subfamily 4 group A member 2 (Homo sapiens) (UniProt P43354); test: ATG_NURR1_TRANS: Attagene TRANS-FACTORIAL HepG2 Assay for human Nuclear Receptor Related Protein 1 (NURR1) (AID 2282985); conditions: HepG2 Attagene TRANS reporter, mRNA readout
Outline: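 Endpoint: reporter mRNA increase relative to DMSO. HepG2 cells transfected with reporter units, treated 24 h; RNA processed by RT-PCR, labelling, HpaI digestion and capillary electrophoresis.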

[15] = biological target: Transcriptional activator Myb (Homo sapiens) (UniProt P10242); test: ATG_Myb_CIS: Attagene CIS-FACTORIAL HepG2 Assay for human Myeloblastosis (Myb) Proto-Oncogene Transcription Factor (AID 2282986; active = hit-call score of the fitted dose curve at least 0.9, where 1 is the maximum; inactive = score below 0.9); conditions: HepG2 Attagene CIS-FACTORIAL Myb reporter transcription; actives raise or lower the signal
Outline: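 In this HepG2 transient-transfection format, cis-regulated reporter mRNA is quantified 24 h post-dosing by RT-PCR with capillary electrophoresis, fitted bidirectionally to DMSO baseline.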

[16] = biological target: Estrogen receptor (Homo sapiens) (UniProt P03372); test: ATG_ERa_TRANS: Attagene TRANS-FACTORIAL HepG2 Assay for human Estrogen Receptor alpha (ERa) (AID 2282970); conditions: HepG2 Attagene TRANS ERa GAL4 reporter, mRNA
Outline: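 Gal4-fusion ERa transactivation, measured as reporter transcript level in transiently transfected HepG2 cells. Exposure 24 h; RT-PCR plus capillary electrophoresis with fluorescence detection.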

[17] = ATG_GAL4_TRANS: Attagene TRANS-FACTORIAL HepG2 Assay for GAL4 (Internal Marker) (AID 2282976); conditions: HepG2 Attagene TRANS GAL4 internal marker reporter
Outline: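 Background-control readout: GAL4-UAS reporter transcript in transiently transfected HepG2 cells after 24 h compound exposure. Measured by RT-PCR, 6-FAM primer extension, HpaI digest and capillary electrophoresis; gain-of-signal fit versus DMSO.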

[18] = biological target: Bile acid receptor (Homo sapiens) (UniProt Q96RI1); test: ATG_FXR_TRANS: Attagene TRANS-FACTORIAL HepG2 Assay for Farnesoid X Receptor (FXR) (AID 2282979); conditions: HepG2 Attagene TRANS FXR-GAL4 reporter transcription;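 also: hits raise reporter mRNA above DMSO so AC50 marks FXR activation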
Outline: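 HepG2 cells were transiently transfected with GAL4-UAS reporters driven by chimeric NR-Gal4 proteins and dosed for 24 h. Reporter mRNA was quantified by RT-PCR, fluorescent labelling, HpaI digestion and capillary electrophoresis, with gain of signal scored versus DMSO.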

[19] = ATG_M_06_TRANS: Attagene TRANS-FACTORIAL HepG2 Assay for M06 Transcription Factor (Internal Marker) (AID 2282983); conditions: HepG2 Attagene TRANS M06 internal marker reporter
Outline: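 mRNA levels of a reporter transcript, quantified as FAM fluorescence on capillary electrophoresis, served as readout. HepG2 cells expressing exogenous GAL4-chimera reporter constructs were exposed for 24 h. Gain of signal over DMSO was evaluated.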

[20] = biological target: Estrogen-related receptor gamma (Homo sapiens) (UniProt P62508); test: ATG_ERRg_TRANS: Attagene TRANS-FACTORIAL HepG2 Assay for human Estrogen-Related Receptor gamma (ERRg) (AID 2282977); conditions: HepG2 Attagene TRANS reporter, ERRg transactivation;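 also: hits increase reporter signal over DMSO so potencies reflect activators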
Outline: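 Induction of reporter transcripts through a chimeric NR-Gal4 protein is quantified in transfected human HepG2 liver cells after 24 h chemical exposure, using RT-PCR with capillary electrophoresis detection and DMSO as baseline.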

Sequence of Hepatocyte nuclear factor 4-alpha (Homo sapiens) (P41235 whole entry, looked up, the tested form may be a part): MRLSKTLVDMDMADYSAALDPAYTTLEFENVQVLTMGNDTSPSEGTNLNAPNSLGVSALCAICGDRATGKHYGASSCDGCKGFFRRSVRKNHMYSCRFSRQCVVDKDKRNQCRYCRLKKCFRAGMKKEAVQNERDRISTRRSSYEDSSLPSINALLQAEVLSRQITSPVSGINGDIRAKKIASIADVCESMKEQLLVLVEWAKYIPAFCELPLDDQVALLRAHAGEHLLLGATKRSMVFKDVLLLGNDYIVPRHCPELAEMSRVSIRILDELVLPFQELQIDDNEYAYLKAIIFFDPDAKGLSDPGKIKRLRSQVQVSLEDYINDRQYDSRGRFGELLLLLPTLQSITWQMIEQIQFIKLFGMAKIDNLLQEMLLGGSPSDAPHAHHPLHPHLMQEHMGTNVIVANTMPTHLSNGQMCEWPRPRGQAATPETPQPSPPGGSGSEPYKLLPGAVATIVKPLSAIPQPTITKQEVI
Sequence of X-box-binding protein 1 (Homo sapiens) (P17861 whole entry, looked up): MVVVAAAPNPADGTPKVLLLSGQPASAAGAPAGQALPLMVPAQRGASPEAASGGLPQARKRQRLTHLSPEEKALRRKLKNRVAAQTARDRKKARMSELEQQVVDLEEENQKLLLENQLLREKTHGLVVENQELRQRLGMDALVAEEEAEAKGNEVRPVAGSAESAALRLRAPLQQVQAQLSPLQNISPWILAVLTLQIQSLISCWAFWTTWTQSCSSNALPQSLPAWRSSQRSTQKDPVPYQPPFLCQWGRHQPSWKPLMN
Sequence of Oxysterols receptor LXR-beta (Homo sapiens) (P55055 whole entry, looked up, the tested form may be a part): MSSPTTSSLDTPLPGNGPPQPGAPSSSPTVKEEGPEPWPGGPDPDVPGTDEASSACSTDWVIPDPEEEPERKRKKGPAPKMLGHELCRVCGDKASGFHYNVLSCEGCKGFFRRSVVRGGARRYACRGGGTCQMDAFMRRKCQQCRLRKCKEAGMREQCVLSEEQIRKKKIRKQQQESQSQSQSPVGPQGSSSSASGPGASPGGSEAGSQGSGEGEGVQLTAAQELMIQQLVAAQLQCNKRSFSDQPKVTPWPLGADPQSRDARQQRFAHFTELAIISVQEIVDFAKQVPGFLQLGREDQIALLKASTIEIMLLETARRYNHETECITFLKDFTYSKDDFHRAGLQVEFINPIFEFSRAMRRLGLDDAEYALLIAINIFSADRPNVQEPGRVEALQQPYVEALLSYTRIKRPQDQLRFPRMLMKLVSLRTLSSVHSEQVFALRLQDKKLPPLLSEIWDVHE
Sequence of Estrogen receptor (Homo sapiens) (P03372 whole entry, looked up, the tested form may be a part): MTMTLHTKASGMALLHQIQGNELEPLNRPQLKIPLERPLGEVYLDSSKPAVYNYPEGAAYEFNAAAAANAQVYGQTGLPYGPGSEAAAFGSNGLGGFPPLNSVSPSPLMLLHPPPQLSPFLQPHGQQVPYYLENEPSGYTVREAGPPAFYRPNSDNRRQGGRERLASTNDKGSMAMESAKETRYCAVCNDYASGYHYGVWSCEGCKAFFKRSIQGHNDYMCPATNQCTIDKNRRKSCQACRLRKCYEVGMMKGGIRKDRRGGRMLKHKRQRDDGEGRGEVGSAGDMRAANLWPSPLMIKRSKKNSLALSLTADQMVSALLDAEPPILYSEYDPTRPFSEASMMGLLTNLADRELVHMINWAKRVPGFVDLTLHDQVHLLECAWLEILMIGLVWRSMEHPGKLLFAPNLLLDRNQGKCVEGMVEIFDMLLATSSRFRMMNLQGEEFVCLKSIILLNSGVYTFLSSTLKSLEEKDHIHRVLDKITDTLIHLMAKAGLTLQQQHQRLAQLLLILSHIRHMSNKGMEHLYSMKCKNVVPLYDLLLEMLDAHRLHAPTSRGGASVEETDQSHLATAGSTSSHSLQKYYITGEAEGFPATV
Sequence of Steroid hormone receptor ERR1 (Homo sapiens) (P11474 whole entry, looked up, the tested form may be a part): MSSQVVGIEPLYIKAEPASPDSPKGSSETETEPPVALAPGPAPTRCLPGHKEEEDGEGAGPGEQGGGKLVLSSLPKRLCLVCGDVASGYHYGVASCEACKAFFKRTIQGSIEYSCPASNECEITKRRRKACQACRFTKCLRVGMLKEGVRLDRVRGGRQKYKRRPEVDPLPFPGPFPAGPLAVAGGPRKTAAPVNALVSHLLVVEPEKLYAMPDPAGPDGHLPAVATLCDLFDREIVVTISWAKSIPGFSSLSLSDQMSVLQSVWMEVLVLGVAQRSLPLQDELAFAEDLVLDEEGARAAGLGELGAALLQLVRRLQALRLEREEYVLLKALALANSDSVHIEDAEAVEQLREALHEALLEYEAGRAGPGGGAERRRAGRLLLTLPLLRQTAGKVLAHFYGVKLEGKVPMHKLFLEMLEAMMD
Sequence of Transcriptional activator Myb (Homo sapiens) (P10242 whole entry, looked up): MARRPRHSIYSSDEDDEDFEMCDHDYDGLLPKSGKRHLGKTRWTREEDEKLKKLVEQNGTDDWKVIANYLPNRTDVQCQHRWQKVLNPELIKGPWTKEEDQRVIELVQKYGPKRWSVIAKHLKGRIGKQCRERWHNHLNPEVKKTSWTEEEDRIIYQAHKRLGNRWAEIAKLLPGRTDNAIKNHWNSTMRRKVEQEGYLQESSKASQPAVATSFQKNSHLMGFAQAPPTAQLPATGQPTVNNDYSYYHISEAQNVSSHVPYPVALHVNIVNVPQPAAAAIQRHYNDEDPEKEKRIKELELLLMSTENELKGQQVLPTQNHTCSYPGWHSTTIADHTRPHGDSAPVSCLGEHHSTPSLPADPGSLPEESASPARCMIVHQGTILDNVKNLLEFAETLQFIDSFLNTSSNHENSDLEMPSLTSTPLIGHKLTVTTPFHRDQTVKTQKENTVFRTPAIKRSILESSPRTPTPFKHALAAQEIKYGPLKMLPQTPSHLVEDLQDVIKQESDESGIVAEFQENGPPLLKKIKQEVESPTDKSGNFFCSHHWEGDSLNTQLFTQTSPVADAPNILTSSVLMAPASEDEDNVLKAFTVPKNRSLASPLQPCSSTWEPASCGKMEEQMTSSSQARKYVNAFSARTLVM
Sequence of Glucocorticoid receptor (Homo sapiens) (P04150 whole entry, looked up, the tested form may be a part): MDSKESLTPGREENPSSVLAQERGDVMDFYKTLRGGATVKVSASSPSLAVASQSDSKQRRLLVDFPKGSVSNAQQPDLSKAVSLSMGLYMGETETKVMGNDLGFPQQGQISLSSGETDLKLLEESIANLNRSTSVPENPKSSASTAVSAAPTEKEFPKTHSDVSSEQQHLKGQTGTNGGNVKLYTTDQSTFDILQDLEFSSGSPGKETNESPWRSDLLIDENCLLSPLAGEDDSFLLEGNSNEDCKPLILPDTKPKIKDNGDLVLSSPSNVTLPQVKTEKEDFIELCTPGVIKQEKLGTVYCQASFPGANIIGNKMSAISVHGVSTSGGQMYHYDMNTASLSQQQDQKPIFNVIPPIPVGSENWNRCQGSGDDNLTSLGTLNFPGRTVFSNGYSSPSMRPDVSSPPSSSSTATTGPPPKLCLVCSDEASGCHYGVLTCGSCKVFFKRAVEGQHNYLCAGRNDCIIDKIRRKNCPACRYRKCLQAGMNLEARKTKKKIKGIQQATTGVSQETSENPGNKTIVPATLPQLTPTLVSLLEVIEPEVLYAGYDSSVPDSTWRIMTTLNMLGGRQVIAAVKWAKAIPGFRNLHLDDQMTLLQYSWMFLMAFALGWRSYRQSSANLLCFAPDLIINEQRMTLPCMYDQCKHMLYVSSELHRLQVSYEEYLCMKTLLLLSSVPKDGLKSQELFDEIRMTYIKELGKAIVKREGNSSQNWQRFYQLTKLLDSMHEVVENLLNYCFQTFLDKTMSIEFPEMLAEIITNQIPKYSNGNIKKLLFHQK
Sequence of Oxysterols receptor LXR-alpha (Homo sapiens) (Q13133 whole entry, looked up, the tested form may be a part): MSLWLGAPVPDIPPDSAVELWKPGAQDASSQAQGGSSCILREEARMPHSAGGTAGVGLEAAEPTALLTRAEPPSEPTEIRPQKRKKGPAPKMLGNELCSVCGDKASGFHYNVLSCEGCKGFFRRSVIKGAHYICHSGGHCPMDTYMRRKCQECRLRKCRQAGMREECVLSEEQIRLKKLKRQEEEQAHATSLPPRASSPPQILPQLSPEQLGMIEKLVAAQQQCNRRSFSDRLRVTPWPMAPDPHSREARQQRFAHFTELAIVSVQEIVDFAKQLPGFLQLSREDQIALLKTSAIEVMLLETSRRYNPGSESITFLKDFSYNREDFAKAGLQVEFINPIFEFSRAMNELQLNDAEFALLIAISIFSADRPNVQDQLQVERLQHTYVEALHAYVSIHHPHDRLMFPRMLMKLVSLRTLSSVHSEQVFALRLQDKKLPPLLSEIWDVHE
Sequence of Nuclear receptor subfamily 4 group A member 2 (Homo sapiens) (P43354 whole entry, looked up): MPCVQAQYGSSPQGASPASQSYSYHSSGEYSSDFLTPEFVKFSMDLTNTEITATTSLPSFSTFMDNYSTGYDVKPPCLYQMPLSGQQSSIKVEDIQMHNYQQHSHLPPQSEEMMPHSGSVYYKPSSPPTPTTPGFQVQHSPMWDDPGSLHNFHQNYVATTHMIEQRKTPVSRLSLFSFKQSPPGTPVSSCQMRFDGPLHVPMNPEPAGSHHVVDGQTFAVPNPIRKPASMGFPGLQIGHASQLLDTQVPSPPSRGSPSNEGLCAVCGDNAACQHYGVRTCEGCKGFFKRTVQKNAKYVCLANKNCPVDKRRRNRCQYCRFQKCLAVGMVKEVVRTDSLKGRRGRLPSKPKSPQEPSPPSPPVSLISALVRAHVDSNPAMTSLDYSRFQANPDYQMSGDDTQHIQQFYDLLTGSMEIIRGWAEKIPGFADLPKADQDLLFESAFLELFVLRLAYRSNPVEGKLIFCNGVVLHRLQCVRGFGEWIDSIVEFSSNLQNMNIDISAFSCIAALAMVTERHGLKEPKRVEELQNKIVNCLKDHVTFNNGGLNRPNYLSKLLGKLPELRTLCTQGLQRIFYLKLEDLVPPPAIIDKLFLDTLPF

In the case of `CC(C)(C)c1cc(CCC(=O)OCCSCCOC(=O)CCc2cc(C(C)(C)C)c(O)c(C(C)(C)C)c2)cc(C(C)(C)C)c1O`, the outcome [1] is reported as “inactive”, the outcome [2] is reported as “inactive” and the outcome [3] is reported as “inactive”. The outcome [4] was “inactive”, the outcome [5] was “inactive” and the outcome [6] was “inactive”. For the same compound, the outcome [7] was “inactive”, the outcome [8] was “inactive” and the outcome [9] was “inactive”. The outcome [10] was “inactive”, the outcome [11] was “inactive” and the outcome [12] was “inactive”. The outcome [13] was “inactive”, the outcome [14] was “inactive” and the outcome [15] was “inactive”.
For `CCCCCCC(O)CCOC(C)=O` (configuration not stated), the outcome [1] was “inactive”, the outcome [2] was “inactive” and the outcome [3] was “inactive”. The outcome [4] was “inactive”, the outcome [16] was “inactive” and the outcome [6] was “inactive”. For the same compound, the outcome [7] was “inactive”, the outcome [17] was “inactive” and the outcome [18] was “inactive”. The outcome [10] was “inactive”, the outcome [12] was “inactive” and the outcome [19] was “inactive”. The outcome [15] was “inactive”.
With `C=COCC1CCC(COC=C)CC1` (configuration not stated) the outcome [1] was “inactive”, the outcome [2] was “inactive” and the outcome [3] was “inactive”. The outcome [4] was “inactive”, the outcome [16] was “inactive” and the outcome [7] was “inactive”. The outcome [8] was “inactive”, the outcome [17] was “inactive” and the outcome [20] was “inactive”. The outcome [9] was “inactive”, the outcome [10] was “inactive” and the outcome [13] was “inactive”. The outcome [14] was “inactive” and the outcome [15] was “inactive”.
With `CC(=O)Oc1c(C)c(C)c2c(c1C)CC[C@@](C)(CCC[C@H](C)CCC[C@H](C)CCCC(C)C)O2` the outcome [1] was “inactive”, the outcome [2] was “inactive” and the outcome [3] was “inactive”. The outcome [4] was “inactive”, the outcome [16] was “inactive” and the outcome [6] was “inactive”. The outcome [7] was “inactive”, the outcome [8] was “inactive” and the outcome [11] was “inactive”. The outcome [12] was “inactive”, the outcome [13] was “inactive” and the outcome [14] was “inactive”. The outcome [15] was “inactive”.
With `O=S1(=O)CC(Cl)(Cl)C(Cl)(Cl)C1` the outcome [1] was “inactive”, the outcome [2] was “inactive” and the outcome [3] was “inactive”. For the same compound, the AC50 [4] was 3.71 µM (active), the outcome [16] was “inactive” and the outcome [6] was “inactive”. For the same compound, the outcome [7] was “inactive”, the outcome [8] was “inactive” and the outcome [20] was “inactive”. For the same compound, the outcome [9] was “inactive”, the outcome [18] was “inactive” and the outcome [10] was “inactive”. The outcome [11] was “inactive”, the outcome [12] was “inactive” and the outcome [13] was “inactive”. For the same compound, the outcome [14] was “inactive” and the outcome [15] was “inactive”.
